Reference: the supplement of paper PMC10849652
Of roughly 7,900 targets only a part is listed; those with a hit were picked by preference. About 0.6% of all pairs of compound and target were hits. Unmarked numbers belong to inactive results.

How the values were obtained:
Assay in all cases: log2 fold change, soluble protein after heating vs DMSO (PISA); higher = thermal stabilisation; K562 cells, 10 uM, 30 min; active = over 0.2 and 3.5 SD of the protein, either way, in both replicates (recomputed)
IRAK-1-4 Inhibitor I = compound: C1COCCN1CCN2C3=CC=CC=C3N=C2NC(=O)C4=CC(=CC=C4)[N+](=O)[O-] [IRAK-1-4 Inhibitor I]
How it was run: (§1)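 Soluble protein was quantified by TMTpro 16plex LC-MS/MS after channel sums were equalised. It was obtained as the supernatant after 21,000xg for 90 min from pooled aliquots of K562 cells (2×10^6 cells/mL, 10 μM compound, 30 min) heated for 3 min across 48°C-58°C and extracted in PBS with 0.5% NP-40 at 4°C. Thermal stability values are relative to control samples and come from duplicates. They are given as log2 fold changes.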

ibrutinib = compound: C=CC(=O)N1CCC[C@@H](n2nc(-c3ccc(Oc4ccccc4)cc3)c3c(N)ncnc32)C1 [ibrutinib]
How it was run: as §1

[1] = compound: CC(=O)c1cnc2ccc(-c3cc(Cl)c(O)c(Cl)c3)nc2c1N[C@H]1CC[C@H](CN(C)C)CC1
How it was run: as §1

ralimetinib = compound: CC(C)(C)Cn1c(N)nc2ccc(-c3[nH]c(C(C)(C)C)nc3-c3ccc(F)cc3)nc21 [ralimetinib]
How it was run: as §1

[2] = compound: CC(C)(O)CC(=O)NCCn1ccc2ncnc(Nc3ccc(Oc4cccc(C(F)(F)F)c4)c(Cl)c3)c21
How it was run: as §1

[3] = compound: CC(C)C1=C2N=C(C=C(N2N=C1)NCC3=CC=CC=C3)NCCCCCCN
How it was run: as §1

[4] = compound: CC(C)C[C@@H](C=O)NC(=O)[C@H](CC(C)C)NC(=O)[C@H](CC(C)C)NC(=O)OCc1ccccc1
How it was run: as §1

pinometostat = compound: CC(C)N(C[C@H]1O[C@@H](n2cnc3c(N)ncnc32)[C@H](O)[C@@H]1O)[C@H]1C[C@@H](CCc2nc3cc(C(C)(C)C)ccc3[nH]2)C1 [pinometostat]
How it was run: as §1

[5] = compound: CC1=C(C(CC(=O)N1)C2=CC=C(C=C2)C(F)(F)F)C(=O)NC3=C(C=C4C(=C3)C=NN4)F
How it was run: as §1

[6] = compound: CC1=C(C2=C(C=C1)C(=O)C3=CC=CC=C3N2CCCN)C
How it was run: as §1

UniProt O95486, sequence (O95486 whole entry, looked up): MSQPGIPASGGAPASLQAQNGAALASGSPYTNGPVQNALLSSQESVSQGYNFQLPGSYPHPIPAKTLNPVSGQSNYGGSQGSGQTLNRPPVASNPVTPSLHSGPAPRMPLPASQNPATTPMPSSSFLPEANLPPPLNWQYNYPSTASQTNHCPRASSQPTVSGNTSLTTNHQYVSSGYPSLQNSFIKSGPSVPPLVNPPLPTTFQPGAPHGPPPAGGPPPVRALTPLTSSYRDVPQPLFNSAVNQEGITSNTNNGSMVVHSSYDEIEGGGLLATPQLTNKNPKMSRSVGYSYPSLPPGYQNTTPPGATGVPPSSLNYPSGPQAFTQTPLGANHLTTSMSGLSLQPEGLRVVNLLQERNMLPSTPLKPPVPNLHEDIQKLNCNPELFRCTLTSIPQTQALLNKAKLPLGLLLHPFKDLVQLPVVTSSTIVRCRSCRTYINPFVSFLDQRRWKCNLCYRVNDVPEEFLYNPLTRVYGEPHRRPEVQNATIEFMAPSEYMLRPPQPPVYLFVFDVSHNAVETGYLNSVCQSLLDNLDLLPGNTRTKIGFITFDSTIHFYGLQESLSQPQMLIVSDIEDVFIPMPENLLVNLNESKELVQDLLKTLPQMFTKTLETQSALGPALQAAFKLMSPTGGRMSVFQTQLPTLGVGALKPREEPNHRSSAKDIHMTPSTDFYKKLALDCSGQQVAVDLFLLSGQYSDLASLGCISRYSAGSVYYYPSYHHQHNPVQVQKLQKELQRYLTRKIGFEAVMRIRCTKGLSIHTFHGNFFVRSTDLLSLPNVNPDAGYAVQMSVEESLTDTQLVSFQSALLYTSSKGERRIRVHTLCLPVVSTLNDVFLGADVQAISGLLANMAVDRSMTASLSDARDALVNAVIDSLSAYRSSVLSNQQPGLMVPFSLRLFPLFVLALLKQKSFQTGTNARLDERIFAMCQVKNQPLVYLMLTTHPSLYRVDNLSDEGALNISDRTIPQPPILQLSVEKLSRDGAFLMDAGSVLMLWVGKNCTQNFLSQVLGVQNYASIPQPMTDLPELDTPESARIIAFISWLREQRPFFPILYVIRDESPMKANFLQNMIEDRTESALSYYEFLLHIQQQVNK
UniProt Q9NR46, sequence (Q9NR46 whole entry, looked up): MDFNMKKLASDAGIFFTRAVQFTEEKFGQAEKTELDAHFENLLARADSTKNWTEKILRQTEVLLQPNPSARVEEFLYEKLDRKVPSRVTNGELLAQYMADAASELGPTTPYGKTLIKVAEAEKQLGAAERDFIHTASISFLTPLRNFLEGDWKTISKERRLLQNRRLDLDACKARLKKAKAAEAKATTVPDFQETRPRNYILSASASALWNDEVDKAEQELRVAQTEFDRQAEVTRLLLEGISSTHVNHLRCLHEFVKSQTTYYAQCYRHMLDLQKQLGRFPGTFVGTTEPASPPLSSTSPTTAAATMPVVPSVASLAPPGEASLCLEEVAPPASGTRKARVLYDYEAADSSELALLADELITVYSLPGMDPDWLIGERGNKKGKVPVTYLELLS
UniProt Q13546, sequence (Q13546 whole entry, looked up): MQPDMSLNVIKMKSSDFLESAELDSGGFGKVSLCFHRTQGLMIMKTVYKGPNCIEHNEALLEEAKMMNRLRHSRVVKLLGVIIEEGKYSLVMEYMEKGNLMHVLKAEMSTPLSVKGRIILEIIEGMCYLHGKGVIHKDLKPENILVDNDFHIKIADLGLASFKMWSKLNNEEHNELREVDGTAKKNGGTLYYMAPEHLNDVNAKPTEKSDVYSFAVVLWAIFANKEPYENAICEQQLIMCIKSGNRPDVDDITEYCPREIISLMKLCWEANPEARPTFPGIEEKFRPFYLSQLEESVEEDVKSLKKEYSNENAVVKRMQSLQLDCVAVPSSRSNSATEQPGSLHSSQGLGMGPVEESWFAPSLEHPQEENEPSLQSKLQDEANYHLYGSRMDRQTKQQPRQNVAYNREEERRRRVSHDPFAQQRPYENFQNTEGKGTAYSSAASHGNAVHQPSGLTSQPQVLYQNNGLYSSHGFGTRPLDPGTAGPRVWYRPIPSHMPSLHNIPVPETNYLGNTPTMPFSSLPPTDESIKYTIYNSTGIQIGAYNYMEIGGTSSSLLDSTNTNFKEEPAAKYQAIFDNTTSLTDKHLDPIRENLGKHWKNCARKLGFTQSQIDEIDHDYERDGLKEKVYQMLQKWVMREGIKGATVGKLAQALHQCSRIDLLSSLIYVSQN
UniProt Q15349, sequence (Q15349 whole entry, looked up): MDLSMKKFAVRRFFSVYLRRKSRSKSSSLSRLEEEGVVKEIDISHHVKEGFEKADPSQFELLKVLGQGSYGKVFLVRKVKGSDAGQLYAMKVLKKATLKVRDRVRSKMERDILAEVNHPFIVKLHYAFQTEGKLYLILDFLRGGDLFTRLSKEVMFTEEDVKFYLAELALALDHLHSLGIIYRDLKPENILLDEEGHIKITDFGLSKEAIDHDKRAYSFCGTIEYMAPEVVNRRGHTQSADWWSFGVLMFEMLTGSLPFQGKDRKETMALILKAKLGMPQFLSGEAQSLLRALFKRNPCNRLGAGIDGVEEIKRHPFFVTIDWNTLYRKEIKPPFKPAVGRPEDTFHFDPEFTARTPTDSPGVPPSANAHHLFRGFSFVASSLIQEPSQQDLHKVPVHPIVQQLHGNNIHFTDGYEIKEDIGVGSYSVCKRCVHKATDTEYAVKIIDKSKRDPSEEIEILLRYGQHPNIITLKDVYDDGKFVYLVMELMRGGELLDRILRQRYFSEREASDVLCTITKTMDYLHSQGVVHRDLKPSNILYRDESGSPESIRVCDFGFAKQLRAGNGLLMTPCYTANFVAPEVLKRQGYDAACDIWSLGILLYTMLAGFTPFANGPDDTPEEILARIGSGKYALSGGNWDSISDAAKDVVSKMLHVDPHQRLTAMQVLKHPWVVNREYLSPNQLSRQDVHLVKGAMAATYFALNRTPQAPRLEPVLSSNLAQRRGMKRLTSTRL
UniProt Q6NT16, sequence (Q6NT16 whole entry, looked up): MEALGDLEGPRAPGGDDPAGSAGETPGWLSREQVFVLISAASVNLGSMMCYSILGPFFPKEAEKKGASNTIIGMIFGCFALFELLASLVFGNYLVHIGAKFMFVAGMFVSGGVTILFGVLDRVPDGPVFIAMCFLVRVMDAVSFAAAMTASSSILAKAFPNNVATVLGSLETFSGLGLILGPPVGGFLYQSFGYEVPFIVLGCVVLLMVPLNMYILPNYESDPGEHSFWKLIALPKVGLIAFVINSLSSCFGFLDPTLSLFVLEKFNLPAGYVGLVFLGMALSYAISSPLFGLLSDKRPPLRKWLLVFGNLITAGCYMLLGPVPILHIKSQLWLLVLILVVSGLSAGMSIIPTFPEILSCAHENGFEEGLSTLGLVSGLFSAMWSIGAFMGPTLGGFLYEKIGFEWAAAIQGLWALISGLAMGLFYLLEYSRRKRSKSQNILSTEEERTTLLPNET
UniProt Q9BQY4, sequence (Q9BQY4 whole entry, looked up): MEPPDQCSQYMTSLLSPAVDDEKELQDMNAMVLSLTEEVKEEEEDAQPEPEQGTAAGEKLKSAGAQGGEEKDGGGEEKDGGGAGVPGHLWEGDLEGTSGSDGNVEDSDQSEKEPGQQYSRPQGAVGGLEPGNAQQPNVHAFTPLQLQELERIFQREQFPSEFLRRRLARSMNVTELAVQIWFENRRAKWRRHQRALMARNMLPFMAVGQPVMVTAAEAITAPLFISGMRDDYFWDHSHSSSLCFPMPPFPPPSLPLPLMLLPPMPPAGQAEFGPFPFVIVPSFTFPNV
UniProt P11233, sequence (P11233 whole entry, looked up): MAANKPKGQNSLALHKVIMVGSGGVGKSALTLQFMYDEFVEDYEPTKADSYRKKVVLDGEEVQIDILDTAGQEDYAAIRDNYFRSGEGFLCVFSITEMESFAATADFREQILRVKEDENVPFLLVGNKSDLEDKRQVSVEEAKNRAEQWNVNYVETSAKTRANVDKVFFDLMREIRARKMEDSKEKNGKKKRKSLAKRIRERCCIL
UniProt O00767, sequence (O00767 whole entry, looked up): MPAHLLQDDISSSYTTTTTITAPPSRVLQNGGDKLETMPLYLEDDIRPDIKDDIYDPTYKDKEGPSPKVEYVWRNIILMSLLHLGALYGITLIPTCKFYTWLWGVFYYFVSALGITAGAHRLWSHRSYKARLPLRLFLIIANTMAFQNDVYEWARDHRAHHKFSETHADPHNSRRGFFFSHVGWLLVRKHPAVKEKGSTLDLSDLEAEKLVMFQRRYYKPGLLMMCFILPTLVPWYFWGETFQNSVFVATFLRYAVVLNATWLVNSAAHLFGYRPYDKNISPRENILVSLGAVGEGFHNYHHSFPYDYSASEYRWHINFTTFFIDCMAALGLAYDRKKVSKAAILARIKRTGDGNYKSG
UniProt Q9BY42, sequence (Q9BY42 whole entry, looked up): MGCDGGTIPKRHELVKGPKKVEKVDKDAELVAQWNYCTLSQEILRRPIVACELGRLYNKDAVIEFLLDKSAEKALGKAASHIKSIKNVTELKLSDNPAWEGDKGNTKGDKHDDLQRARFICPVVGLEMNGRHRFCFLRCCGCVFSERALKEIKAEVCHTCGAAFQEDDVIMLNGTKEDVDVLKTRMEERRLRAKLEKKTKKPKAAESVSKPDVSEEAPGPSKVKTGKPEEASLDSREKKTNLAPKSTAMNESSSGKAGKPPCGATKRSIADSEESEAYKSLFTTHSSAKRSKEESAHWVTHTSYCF
UniProt Q9H6H4, sequence (Q9H6H4 whole entry, looked up): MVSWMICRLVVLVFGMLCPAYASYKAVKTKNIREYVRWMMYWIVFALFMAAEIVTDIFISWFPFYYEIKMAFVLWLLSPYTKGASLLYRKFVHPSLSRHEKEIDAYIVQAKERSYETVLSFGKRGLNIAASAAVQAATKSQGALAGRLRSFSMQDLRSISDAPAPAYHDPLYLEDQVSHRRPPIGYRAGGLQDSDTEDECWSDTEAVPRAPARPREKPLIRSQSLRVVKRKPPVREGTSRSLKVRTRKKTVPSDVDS

| Target | log2 fold change (IRAK-1-4 Inhibitor I) | log2 fold change (ibrutinib) | log2 fold change [1] | log2 fold change (ralimetinib) | log2 fold change [2] | log2 fold change [3] | log2 fold change [4] | log2 fold change (pinometostat) | log2 fold change [5] | log2 fold change [6] |
| --- | --- | --- | --- | --- | --- | --- | --- | --- | --- | --- |
| RHOXF2 (UniProt Q9BQY4) | 0.012 | 0.003 | 0.002 | 0.051 | -0.031 | -0.03 | 0.027 | -0.037 | 0.027 | -0.007 |
| REEP4 (UniProt Q9H6H4) | 0.005 | -0.003 | -0.198 | 0.164 | -0.049 | -0.157 | 0.041 | 0.13 | 0.04 | 0.036 |
| RTF2 (UniProt Q9BY42) | 0 | -0.096 | -0.017 | -0.022 | 0.032 | 0.164 | 0.098 | -0.059 | -0.025 | -0.054 |
| RBM25 (UniProt P49756) | 0.031 | 0.01 | -0.032 | 0.102 | -0.044 | 0.026 | 0.057 | -0.039 | -0.001 | 0.042 |
| SEC24A (UniProt O95486) | -0.038 | -0.017 | -0.013 | 0.018 | -0.066 | -0.057 | -0.005 | 0.005 | 0.009 | 0.019 |
| RAD50 isoform 2 (UniProt Q92878) | -0.005 | -0.004 | -0.099 | -0.03 | -0.003 | -0.002 | -0.014 | -0.013 | -0.008 | 0.006 |
| SH3GLB2 (UniProt Q9NR46) | 0.028 | 0.004 | -0.047 | 0.033 | 0.028 | -0.27 (active) | 0.066 | -0.004 | 0.001 | -0.021 |
| RALA (UniProt P11233) | -0.005 | 0.038 | 0.018 | -0.113 | 0.096 | 0.103 | -0.033 | -0.123 | -0.024 | 0.054 |
| SCD (UniProt O00767) | 0.048 | -0.023 | 0.008 | -0.148 | -0.046 | -0.222 | 0.101 | 0 | 0.024 | -0.027 |
| RPS6KA2 isoform 2 (UniProt Q15349) | 0.001 | -0.066 | -0.178 | -0.492 (active) | -0.082 | -0.082 | 0.07 | 0.01 | 0.016 | 0.006 |
| RPS27A (UniProt P62979) | -0.055 | 0.141 | 0.054 | 0.082 | 0.216 | 0.051 | 0.114 | 0.078 | 0.157 | -0.557 (active) |
| RPS19 (UniProt P39019) | -0.085 | 0.052 | 0.05 | 0.064 | 0.03 | -0.025 | 0.039 | 0.084 | 0.026 | -0.523 (active) |
| RBM8A (UniProt Q9Y5S9) | -0.027 | -0.017 | 0.127 | -0.015 | -0.002 | 0.128 | 0.024 | -0.015 | -0.029 | 0.027 |
| RIPK1 (UniProt Q13546) | -0.104 | -0.081 | -0.201 | 0.195 | -0.023 | -0.23 | 0.14 | 0.123 | -0.014 | 0.056 |
| SLC18B1 (UniProt Q6NT16) | 0.135 | 0.042 | 0.016 | -0.044 | -0.023 | -0.356 (active) | -0.05 | 0.02 | 0.05 | -0.036 |
